Results filed as inconclusive are left out. Active and inactive are the calls of the source. Unless noted, calls come from the whole dose curve; as a rule, active = well fitted curve in the direction sought with a large enough effect in the repeat runs; inconclusive = weak or mixed curves; inactive = no such curve, though single readings can be large; an effect the other way counts as inactive or inconclusive.
Tests used:
[1] = qHTS assay to identify small molecule antagonists of the glucocorticoid receptor (GR) signaling pathway - cell viability counter screen (AID 720693); note: nearly all actives have a fitted effect of over 55% in size
[2] = qHTS assay for identifying genotoxic compounds that show differential cytotoxicity against isogenic chicken DT40 cell lines with known DNA damage response pathways - wild type cell line (AID 743012); note: nearly all actives have a fitted effect of over 60% in size; note: potency is the fitted concentration of half-maximal effect
Summary of the method: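 CellTiter-Glo luminescence readout of viability in wild type DT40 cells after 40 h compound exposure at 37 C/5% CO2; 300 cells/well; reagent incubated 30 min at room temperature before reading.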

[3] = qHTS assay for identifying genotoxic compounds that show differential cytotoxicity against isogenic chicken DT40 cell lines with known DNA damage response pathways - Rev3 mutant cell line (AID 743014); note: nearly all actives have a fitted effect of over 55% in size; note: potency is the fitted concentration of half-maximal effect
[4] = qHTS assay to identify small molecule antagonists of the androgen receptor (AR) signaling pathway - cell viability counter screen (AID 743033; note: nearly all actives have a fitted effect of over 45% in size)
[5] = qHTS assay to identify small molecule antagonists of the androgen receptor (AR) signaling pathway using the MDA cell line - cell viability counter screen (AID 743041; note: nearly all actives have a fitted effect of over 45% in size)
Summary of the method: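 Compound exposure lasted 16 h at 37C in MDA-kb2 AR-luc cells stimulated with R1881. Protease-based CellTiter-Fluor reagent was applied for the final 30 min and fluorescence measured.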

[6] = qHTS assay to identify small molecule antagonists of the thyroid receptor (TR) signaling pathway - cell viability counter screen (AID 743064); note: nearly all actives have a fitted effect of over 50% in size
Summary of the method: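 In rat pituitary GH3.TRE-Luc reporter cells co-exposed to compound and 1 nM T3 for 23.5 h, cytotoxicity was assessed with CellTiter-Fluor in the same wells, read by fluorescence.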

[7] = qHTS assay for identifying genotoxic compounds that show differential cytotoxicity against isogenic chicken DT40 cell lines with known DNA damage response pathways - Rad54/Ku70 mutant cell line (AID 743015); note: nearly all actives have a fitted effect of over 60% in size; note: potency is the fitted concentration of half-maximal effect
[8] = target: Androgen receptor (Homo sapiens) (UniProt P10275); assay: qHTS assay to identify small molecule agonists of the androgen receptor (AR) signaling pathway (AID 743036; active = well fitted activation curve with a large enough effect in the signal ratio in the repeat runs, with a control signal flat, not every such curve was filed as active; the % refers to the signal ratio)
Sequence of Androgen receptor (Homo sapiens) (P10275 whole entry, looked up): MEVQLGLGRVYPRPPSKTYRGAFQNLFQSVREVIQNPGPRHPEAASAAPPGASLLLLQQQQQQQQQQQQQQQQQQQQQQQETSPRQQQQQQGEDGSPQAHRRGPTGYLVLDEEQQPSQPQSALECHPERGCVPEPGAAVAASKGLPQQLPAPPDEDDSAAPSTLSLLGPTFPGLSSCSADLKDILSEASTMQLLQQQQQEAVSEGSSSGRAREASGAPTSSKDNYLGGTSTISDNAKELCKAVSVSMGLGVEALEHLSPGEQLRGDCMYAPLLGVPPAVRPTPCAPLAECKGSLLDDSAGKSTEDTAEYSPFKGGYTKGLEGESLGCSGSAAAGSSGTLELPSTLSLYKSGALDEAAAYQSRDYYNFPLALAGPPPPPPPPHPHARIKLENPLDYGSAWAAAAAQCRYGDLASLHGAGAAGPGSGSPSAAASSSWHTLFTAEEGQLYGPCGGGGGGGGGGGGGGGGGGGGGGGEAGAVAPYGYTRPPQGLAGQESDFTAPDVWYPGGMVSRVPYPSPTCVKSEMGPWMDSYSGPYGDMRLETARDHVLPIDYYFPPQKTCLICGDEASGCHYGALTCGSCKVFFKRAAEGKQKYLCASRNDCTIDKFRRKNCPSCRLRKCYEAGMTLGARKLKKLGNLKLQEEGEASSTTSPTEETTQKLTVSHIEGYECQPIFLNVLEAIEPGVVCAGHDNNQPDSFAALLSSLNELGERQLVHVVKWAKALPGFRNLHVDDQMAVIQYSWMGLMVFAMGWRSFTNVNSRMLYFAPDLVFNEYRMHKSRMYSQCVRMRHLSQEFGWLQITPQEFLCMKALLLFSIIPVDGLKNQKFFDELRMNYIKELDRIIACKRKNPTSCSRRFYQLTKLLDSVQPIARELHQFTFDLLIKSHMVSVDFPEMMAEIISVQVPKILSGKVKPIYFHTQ
Summary of the method: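 Cell-based FRET reporter assay: HEK293 line with a UAS-beta-lactamase construct, compounds added in DMSO, 16 h exposure at 37C, then 2 h substrate step at room temperature and fluorescence intensity read.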

[9] = target: Androgen receptor (Homo sapiens) (UniProt P10275); assay: qHTS assay to identify small molecule agonists of the androgen receptor (AR) signaling pathway using the MDA cell line (AID 743040; note: nearly all actives have a fitted effect of over 20% in size)
Summary of the method: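 Testing was done with the MDA-kb2 AR-luc line, a human breast carcinoma stably transfected with MMTV-luciferase containing AR and GR response elements. Cells were exposed 16 h at 37C before ONE-Glo luminescence detection.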

[10] = target: Androgen receptor (Homo sapiens) (UniProt P10275); assay: qHTS assay to identify small molecule antagonists of the androgen receptor (AR) signaling pathway using the MDA cell line (AID 743042; note: nearly all actives have a fitted effect of over 55% in size)
Summary of the method: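 MDA-kb2 breast carcinoma cells carrying MMTV-luciferase (AR/GR responsive) were co-treated with compounds and the agonist R1881 for 16 h at 37C. Inhibition read as ONE-Glo luminescence; CellTiter-Fluor fluorescence measured in parallel for cytotoxicity.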
% is set by controls: 0 for no effect and ±100 for the full control effect.

CC(=O)c1c(C)cc(C(C)(C)C)cc1C
inactive: outcome [1] | Potency [2] | Potency [3] | outcome [4] | outcome [5]

C[C@]12C=CC(=O)C=C1[C@@H](F)C[C@@H]1[C@@H]2[C@@H](O)C[C@@]2(C)[C@H]1CC[C@]2(O)C(=O)CO
inactive: outcome [1] | outcome [4] | outcome [5] | Potency [6]
active: Potency [2] 18.8 µM | Potency [3] 18.8 µM

CCCCS
inactive: outcome [1] | Potency [2] | Potency [3] | Potency [7] | outcome [5] | Potency [6]

CCC(=O)OCCOc1ccccc1
inactive: outcome [1] | Potency [2] | Potency [3] | outcome [4] | outcome [5]

Cc1cc(C)c(N)c(Cl)c1
inactive: outcome [1] | Potency [2] | Potency [3] | outcome [4] | outcome [5] | Potency [6]

N=C(N)S(=O)O
inactive: outcome [1] | Potency [2] | Potency [3] | outcome [4] | outcome [5] | Potency [6]

CN(C)CCc1c[nH]c2ccc(C[C@H]3COC(=O)N3)cc12
inactive: outcome [1] | Potency [2] | Potency [3] | outcome [4] | outcome [5] | Potency [6]

COc1cc(NS(=O)(=O)c2ccc(N)cc2)ncn1
inactive: outcome [1] | Potency [2] | Potency [3] | Potency [7] | outcome [5] | Potency [6]

CC(=O)SC[C@@H](C)C(=O)N1CCC[C@H]1C(=O)N[C@@H](Cc1ccccc1)C(=O)O
inactive: outcome [1] | Potency [2] | Potency [3] | Potency [7] | outcome [5] | Potency [6]

O=C1CC2(CCCC2)CC(=O)N1CCNCC1COc2ccccc2O1 (configuration not stated)
active: Potency [2] 21.1 µM | Potency [3] 26.6 µM | Potency [7] 26.6 µM
inactive: outcome [1] | Potency [6]

CN(C)CCC[C@@]1(c2ccc(F)cc2)OCc2cc(C#N)ccc21
inactive: outcome [1] | Potency [2] | Potency [3] | outcome [4] | outcome [5] | Potency [6]

C[C@H]1COc2c(C3(N)CC3)c(F)cc3c(=O)c(C(=O)O)cn1c23
inactive: outcome [1] | Potency [2] | Potency [3] | Potency [7] | outcome [5] | Potency [6]

Cc1ccccc1C#N
inactive: outcome [1] | Potency [2] | Potency [3] | Potency [7] | outcome [5] | Potency [6]

O=C(O)Cc1c(Cl)ccc(Cl)c1Cl
inactive: outcome [1] | Potency [2] | Potency [3] | outcome [4] | outcome [5] | Potency [6]

CC(=O)OC1CCC(C(C)(C)C)CC1 (configuration not stated)
inactive: outcome [1] | Potency [2] | Potency [3] | outcome [4] | outcome [8] | outcome [9] | outcome [5] | outcome [10]

N=C(N)N
inactive: outcome [1] | Potency [2] | Potency [3] | Potency [7] | outcome [5] | Potency [6]

COc1cc2nc(N3CCN(C(=O)C4CCCO4)CC3)nc(N)c2cc1OC (configuration not stated)
inactive: outcome [1] | Potency [2] | Potency [3] | outcome [4] | outcome [5]

COc1ccc(Cl)cc1C
inactive: outcome [1] | Potency [2] | Potency [3] | outcome [4] | outcome [5]

Nc1ccc(C(=O)NCC(=O)O)cc1
inactive: outcome [1] | Potency [2] | Potency [7] | outcome [5] | Potency [6]

O=C[C@@H](O)[C@H](O)[C@H](O)CO
inactive: outcome [1] | Potency [3] | Potency [7] | outcome [4] | outcome [8] | outcome [9] | outcome [10] | Potency [6]

CCCCCC(=O)CC
inactive: outcome [1] | Potency [2] | Potency [7] | outcome [4] | outcome [5] | Potency [6]

CCCCCCCOC(C)=O
inactive: outcome [1] | Potency [2] | Potency [3] | outcome [5] | Potency [6]

Nc1nc(Cl)cc(Cl)n1
inactive: outcome [1] | Potency [2] | Potency [3] | outcome [5]

O=c1[nH]c(=O)c2cn[nH]c2[nH]1
inactive: outcome [1] | Potency [2] | Potency [7] | outcome [5] | Potency [6]

Cc1nc2ccc(Cl)cc2[nH]1
inactive: outcome [1] | Potency [2] | outcome [5] | Potency [6]

C=CCCCCCCCCOC(C)=O
inactive: outcome [1] | Potency [2] | Potency [3] | outcome [5]

CCOc1ccccc1OCCN[C@H](C)Cc1ccc(OC)c(S(N)(=O)=O)c1
inactive: outcome [1] | Potency [2] | Potency [7] | outcome [4] | outcome [5] | Potency [6]

COC(=O)c1ccc(C(=O)O)cc1
inactive: outcome [1] | Potency [2] | Potency [3] | outcome [5] | Potency [6]

CCCCCCC(=O)c1ccccc1
inactive: outcome [1] | Potency [2] | outcome [4] | outcome [5]

COCCCOc1cc(C[C@@H](C[C@H](N)[C@@H](O)C[C@H](C(=O)NCC(C)(C)C(N)=O)C(C)C)C(C)C)ccc1OC
inactive: outcome [1] | Potency [3] | Potency [7] | outcome [4] | outcome [5]

CC(C)C(C)C
inactive: outcome [1] | Potency [2] | Potency [3] | outcome [5] | Potency [6]

COC(=O)N/N=C/c1c[n+]([O-])c2ccccc2[n+]1[O-]
inactive: outcome [1] | Potency [2] | outcome [4] | outcome [5] | Potency [6]

CCCCCCCCCCCCCCCCN(C)C
inactive: viability change, negative = cytotoxic [1] 9.67% [at 7.04 µM] | activity change, negative = cytotoxicity [2] 9.27% [at 8.52 µM] | activity change, negative = cytotoxicity [4] -5.02% [at 7.04 µM] | activation [8] -6% [at 6.9 µM] | activity change [9] 0.294% [at 8.47 µM] | viability change, negative = cytotoxic [5] -2.54% [at 8.47 µM] | activity change, negative = inhibition [10] 19.6% [at 8.47 µM] | activity change, negative = cytotoxic [6] 0.507% [at 8.44 µM]

CC/C=C\CCCCCCCCCCOC(C)=O
inactive: outcome [1] | Potency [2] | Potency [3] | outcome [5]

O=C(O)CCC(=O)Nc1ccc(S(=O)(=O)Nc2nccs2)cc1
inactive: outcome [1] | Potency [2] | Potency [7] | outcome [4] | outcome [5] | Potency [6]

C/C(=N\O)c1ccc(OCC(=O)N2CCCCC2)cc1
inactive: outcome [1] | Potency [3] | Potency [7] | outcome [4] | outcome [8] | outcome [9] | outcome [5] | outcome [10] | Potency [6]

CC(CN1CC(=O)NC(=O)C1)N1CC(=O)NC(=O)C1 (configuration not stated)
inactive: outcome [1] | outcome [4] | outcome [8] | outcome [5] | outcome [10]
active: Potency [2] 4.22 µM | Potency [7] 0.596 µM

COc1ccc2cc(CCC(C)=O)ccc2c1
inactive: outcome [1] | Potency [3] | Potency [7] | outcome [4] | outcome [5]

CCCCCCCCCCCCCCCC(=O)OC
inactive: outcome [1] | Potency [2] | Potency [3] | outcome [5]

CCOC(=O)[C@H](CCc1ccccc1)N[C@H]1CS[C@H](c2cccs2)CN(CC(=O)O)C1=O
inactive: outcome [1] | Potency [2] | Potency [7] | outcome [4] | outcome [8] | outcome [9] | outcome [5] | outcome [10]

CNCCc1ccccn1
inactive: outcome [1] | Potency [2] | Potency [3] | outcome [5] | Potency [6]

From PubChem BioAssay (Tox21)
